Abeta rescue: compounds reversing amyloid beta toxicity in yeast; yeast expressing A-beta42, growth rescue, OD600, 48 h; response scale: 0% DMSO, 100% iron-clioquinol control; Potency, µM (top dose mostly 46.1 µM), actives largely listed as activators; 410,000 tested, 0.063% active; AID 1347071; also: nearly all actives have a fitted effect of over 55% in size
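Yeast growth medium received pinned compounds, then yeast cells expressing toxic A-beta were added; plates incubated at 30 C for 48 hr. Growth read as absorbance at 600 nm, normalized to DMSO and equimolar FeCl3 plus clioquinol controls.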
FUS suppressor: FUS proteinopathy suppression in yeast | Potency, µM (doses to about 76.6 µM), usual class: activators | 390,000 tested, 0.24% active | S. cerevisiae FUS-expressing, growth rescue, OD600, 24 h;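 also: plate controls were DMSO vehicle for no effect and reference control for full effect; nearly all actives have a fitted effect of over 55% in size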
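Yeast FUS proteinopathy model; galactose-induced FUS (2%), starting OD 0.005. Cpds in dilution series, 24hr, 30C, 99% humidity. Abs 600 nm growth. Pos ctrl CP55940 (top 92uM final); neg ctrl DMSO.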
aSyn yeast inh: rescues yeast growth from alpha-synuclein toxicity | Yeast expressing alpha-synuclein, growth rescue, BacTiter-Glo, 24 h | Potency, µM (highest dose often 46.1 µM), without a hit: at the top dose growth rescue (activation), most hits filed as activators | 370,000 tested, 0.14% active; also: % of control where 0% means no effect; nearly all actives have a fitted effect of over 65% in size
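Screening used galactose-induced yeast with toxic alpha-synuclein levels, exposed to compound for 24 hr at 30 deg C. Cell growth, read with BacTiter-Glo luminescence, gave the measured signal.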
Mito fusion act: mitochondrial division inhibition or fusion activation | S. cerevisiae fusion-defective mutant growth rescue, CellTiterGlo 48 h | 320,000 tested, 0.23% active | Potency, µM (top dose mostly 46.1 µM), without a hit: at the top dose growth rescue (activation), actives largely listed as activators; also: % of control where 0% means no effect; nearly all actives have a fitted effect of over 45% in size
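Temperature-sensitive fusion-defective S. cerevisiae (e.g. fzo1-1, mgm1-5) were grown with compound in YPEG medium (3% ethanol, 3% glycerol) for 48 hours at 37C. Growth rescue was measured as viability by CellTiterGlo luminescence after 10 minutes at ambient.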
TDP43 rescue: inhibitors of TDP-43 toxicity in yeast; TDP-43 expressing yeast growth rescue, BacTiter-Glo, 24 h; 410,000 tested, 1.8% active; AID 652104; Potency, µM (series often up to 46.1 µM), for the others: at the highest dose growth rescue (activation), usual class: activators; also: % of control where 0% means no effect; nearly all actives have a fitted effect of over 50% in size
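Cell-based yeast growth screen: TDP-43 expression induced in galactose, inoculum OD600=0.02 after raffinose pregrowth to mid-log. Read-out BacTiter-Glo luminescence at 24 hr, 30 deg C; inhibition of toxicity seen as signal increase.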
* = called active by the depositor; i = inactive; u = inconclusive; x = no result shown; ! = a repeat was not active; [ ] = remark or other dose. The list is not random: actives were taken first. Their share in the collection is about 2.2%. Calls follow the shape of the dose curve; as a rule, active = well fitted curve in the direction sought with a large enough effect; inconclusive = small, poorly fitted or top-dose-only effect, or another doubt; inactive = no such curve, though single readings can be large; an effect the other way counts as inactive or inconclusive. Potency is read from the fitted curve at half-maximal effect.

SMILES | Abeta rescue | FUS suppressor | aSyn yeast inh | Mito fusion act | TDP43 rescue
CCn1c(COc2cccc(C)c2)nnc1SCC(=O)Nc1cccc(C(=O)O)c1 | i | i | -1% | -3% | 5%
Cc1ccc(CNC(=O)CCCn2nc(C)n3c(cc4sccc43)c2=O)cc1 | i | i | x | x | 12%
Cc1ccc(S(=O)(=O)c2nc(-c3cccs3)oc2SC(C)c2ccccc2)cc1 (stereo not given) | i | i | x | x | 8%
Cc1ccccc1-c1cc2c(c3c1ccn3C)C1CCC2O1 (stereo not given) | u | i | -2% | x | 11µM*
O=C(NC1CCCCC1)O[C@H]1CC[C@@]23CCCN2C(=O)CCC[C@H]3C1 | x | i | x | x | x
CCN(CC)c1ccc(/C=C(/C#N)c2nc3ccc(C)cc3[nH]2)c(OC(C)C)c1 | i | 8.9µM* | -35% | 0% | u
COC(=O)N1CCCc2cc(S(=O)(=O)NCc3ccccc3)ccc21 | i | i | 18µM* | x | 13%
CCOC(=O)C1=C(Cc2ccc(C)cc2)C(=O)c2ccccc2C1=O | x | x | x | -2% | x
Cc1ccc(NC(=O)CSc2nc3c(c(=O)[nH]2)CN(Cc2ccccc2)CC3)cc1Cl | i | i | x | x | 6%
O=C(COc1cccc2ccccc12)N1CCN(c2ccccc2)CC1 | i | i | u | 29% | 19%
Cc1c(C(=O)c2ccc3c(c2)OCO3)ccc2c1OCO2 | i | x | 5% | x | 18µM*
CCn1c2ccccc2c2cc(Nc3cc(C)nc4ncnn34)ccc21 | i | i | 9% | 16µM* | 16µM*
CC(C)(C)c1cccc(Cn2nnc3ccccc32)c1O | i | i | 1% | 20µM* | u
O=C(Nc1ccc(F)cc1F)N1CCCC(c2nc(-c3ccc(F)cc3)no2)C1 (stereo not given) | i | u | 0% | 13% | 13µM*
CC(=O)NC(Cc1ccc([N+](=O)[O-])cc1)C(=O)NCC(N)C(=O)c1ccccc1 (stereo not given) | x | x | -7% | x | x
CC(=C1SC(=S)NC1=O)c1ccccc1 | i | x | -12% | x | 13µM*
C#CCOCCOCCOCCNc1nc(N2CCN(C(=O)CCCCCCCCCCNC(=O)[C@@H](CCSC)n3cc(CCO)nn3)CC2)nc(N2CCN(C(=O)CCCCCCCCCCNC(=O)[C@@H]([C@H](C)O)n3cc(C)nn3)CC2)n1 | i | 7.9µM* | -7% | 1% | -5%
C#CCOc1ccc(/C=C2/C(=O)ON=C2C)cc1Cl | i | i | 2% | 5% | u
O=C(Nc1ccc(Br)c(C(F)(F)F)c1)c1ccccc1 | i | x | -26% | 22µM* | 8.9µM*
O=C(c1ccco1)c1cn(CCOc2ccc(Cl)cc2)c2ccccc12 | i | i | x | x | 6%
COC(=O)c1ccc2nc(-c3ccc(C)cc3)c(Cc3ccc(C)cc3)n2c1 | i | i | u | x | u
CC(C)(C)NC(=O)C(c1ccccc1F)n1c(=O)c(-c2cc3ccccc3[nH]2)nc2ccccc21 (stereo not given) | i | u | 7.1µM* | x | u
NCC(=O)c1c[nH]c2ccccc12 | x | x | -2% | x | x
S=C(NCCc1ccccc1)Nc1ccccc1Cl | i | i | -16% | 3% | 7%
CC(C)Cn1c(/C=C/c2ccc(F)cc2)nc2ccccc21 | i | i | -14% | x | 14µM*
SMILES | Abeta rescue | FUS suppressor | aSyn yeast inh | Mito fusion act | TDP43 rescue
Cc1ccc(Cl)cc1-n1ncc2c(NCc3ccc(F)cc3)ncnc21 | i | i | x | x | 20µM*
OC(c1ccco1)c1nc(-c2ccc(F)c(Cl)c2)cs1 (stereo not given) | i | i | 1% | x | 13µM*
O=[N+]([O-])c1ccc(O/N=[N+](\[O-])N2CCCCC2)c([N+](=O)[O-])c1 | x | x | -81% | x | x
O=c1[nH]cnc2c1ncn2[C@H]1C[C@H](O)[C@@H](CO)O1 | x | x | 0% | x | x
Cc1cccc(OCCCn2c(CCNC(=O)C3CCCCC3)nc3ccccc32)c1 | i | i | 6% | x | -1%
COC(=O)[C@]12C[C@H](CC(=O)N3CCN(C(=O)c4ccco4)CC3)C(=O)N(Cc3ccc(Cl)cc3Cl)C1=C[C@H](C(C)(C)C)O[C@@H]2C | x | 11µM* | x | x | x
CCCCCCCCN1C(=O)[C@H](CC(=O)NCc2ccc(OC)c(OC)c2)C[C@@]2(C(=O)OCC)CCC=C12 | i | u | -5% | x | 28µM*
COc1cc(NC(=O)NCCn2nnc3cc(S(=O)(=O)N(C)C)ccc32)cc(OC)c1 | i | i | x | x | 11%
Cc1onc(-c2ccccc2Cl)c1C(=O)Nc1ccc(-n2nncc2-c2ccco2)cc1 | i | 8.9µM* | 10% | -2% | -14%
C1=Cc2ccccc2/C1=C\c1cc2c3c(c1)CCCN3CCC2 | x | x | -6% | x | x
CCN(CC)c1ccc(C(=C2C=CC(=[N+](CC)CC)C=C2)c2ccc(N(CC)CC)cc2)cc1 | i | 35µM* | -78% | x | -97%
Cc1ccc2c(c1)N(S(=O)(=O)c1ccc(CN3C(=O)c4cccnc4C3=O)cc1)CCO2 | i | i | 5% | 11µM* | -9%
O=C(/C=C/c1ccc2c(c1)OCO2)c1ccc(O)cc1O | i | i | -28% | x | 8.9µM*
COC1=C[C@H](C(=O)NC2CCN(Cc3ccccc3)CC2)[C@@]2(C)Cc3ccccc3[C@H]2CC1=O | x | i | x | x | x
O=[N+]([O-])c1ccc(N/N=C2\CC3CC=CC23)c([N+](=O)[O-])c1 (stereo not given) | i | i | 3% | 18% | 35µM*
N#CC1=C(N)N(c2ccccc2Sc2ccccc2)C(=O)C1 | i | 28µM* | 1% | 0% | -1%
CCC1CN(C(=O)Nc2ccc(C)c(F)c2)c2ccccc2S1 (stereo not given) | i | i | x | x | 1%
CN(C1CCCCC1)S(=O)(=O)c1ccc(NC(=O)c2ccc(Br)o2)cc1 | i | i | 15% | 11µM* | 0%
COc1cccc2cc3c(nc12)C[C@@H]1CCCC(=O)N2CCC[C@@]12C3 | x | i | x | x | x
COc1ccc(C(=O)N2c3ccccc3C=CC2C#N)cc1 (stereo not given) | i | i | -4% | 22% | 18%
CC(C)CN1CN(Cc2ccco2)CNC1=S | i | x | 13% | -1% | -6%
COc1ccc(N2CCN(C(=O)c3ccc4c(c3)N(Cc3cc(C)ccc3C)C(=O)c3ccccc3S4=O)CC2)cc1 (stereo not given) | i | i | x | x | 23%
Cc1ccc(S(=O)(=O)n2ccc(-c3c(-c4ccccc4)noc3C)n2)cc1 | x | i | x | x | x
COCCNC(=O)COC(=O)c1cccnc1SC | i | i | 3% | -4% | 12%
Cc1csc(NC(=O)c2ccc(COc3cccc(Cl)c3)o2)n1 | x | i | x | x | x
COc1cc2c(C(=O)N3CCN(c4cc(Cl)ccc4C)CC3)cn(CC(C)C)c(=O)c2cc1OC | i | i | x | x | 6%
Cc1ccc(-c2nc(=Nc3c(C)cc(C)cc3C)sn2-c2ccccc2)cc1 | x | x | -45% | x | x
